# According to PMC7862700, “An all-to-all approach to the identification of sequence-specific readers for epigenetic DNA modifications on cytosine”:
# Legend:
# Assay in all cases: DAPPL (digital affinity profiling via proximity ligation, sequencing); 10 mM Tris-HCl pH 7.5, 50 mM NaCl, 1 mM DTT, 4% glycerol, room temperature, 30 min; GST-TFs on glutathione beads, 16-mer random dsDNA library, 0.1% formaldehyde crosslink after washing; high values mean tight binding
# [1] = molecular target: T1, FEV (Homo sapiens, UniProt Q99581 1-238); settings: protein: recombinant; tags: N-terminal GST; dsDNA, one strand shown
# T1 sequence: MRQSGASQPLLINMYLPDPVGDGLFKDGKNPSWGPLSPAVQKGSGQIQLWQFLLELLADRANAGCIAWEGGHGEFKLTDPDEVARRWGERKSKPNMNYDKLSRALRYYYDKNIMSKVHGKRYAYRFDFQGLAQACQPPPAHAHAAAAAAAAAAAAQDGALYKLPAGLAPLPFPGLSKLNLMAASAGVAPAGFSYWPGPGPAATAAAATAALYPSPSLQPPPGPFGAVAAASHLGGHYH
# Procedure, shortened: (§1)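 Sequencing on an Illumina NextSeq500 followed washing, crosslinking with 0.1% formaldehyde, proximity ligation (BsaI/T4 ligase, 1 h, 37 °C) and PCR amplification of pools that had been incubated for 30 min at room temperature with 200 nmole of a random double-stranded 16-mer DNA library in Tris/NaCl/DTT/glycerol buffer. Each pool held DNA-barcoded human transcription factors, expressed in yeast as GST fusions and captured on glutathione beads, plus a tag-only sample. Binding signal is a hexamer's read frequency for a factor divided by its frequency in the tag-only sample.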
# [2] = molecular target: ETV5 (Homo sapiens, UniProt P41161 1-510); settings: protein: recombinant; tags: N-terminal GST; dsDNA, one strand shown
# Procedure, shortened: as §1
# [3] = molecular target: HSF1 (Homo sapiens, UniProt Q00613 1-529); settings: protein: recombinant; tags: N-terminal GST; chain copies: 3; dsDNA, one strand shown
# Procedure, shortened: as §1
# [4] = molecular target: T2, SPIC (Homo sapiens, UniProt Q8N5J4 1-248); settings: protein: recombinant; tags: N-terminal GST; dsDNA, one strand shown
# T2 sequence: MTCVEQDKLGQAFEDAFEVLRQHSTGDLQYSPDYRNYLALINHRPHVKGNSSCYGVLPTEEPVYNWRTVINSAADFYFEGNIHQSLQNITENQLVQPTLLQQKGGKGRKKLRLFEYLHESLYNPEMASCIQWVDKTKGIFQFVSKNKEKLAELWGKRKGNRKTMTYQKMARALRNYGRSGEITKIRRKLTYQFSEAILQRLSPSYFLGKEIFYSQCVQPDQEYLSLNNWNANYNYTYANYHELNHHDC
# Procedure, shortened: as §1
# [5] = molecular target: ELF4 (Homo sapiens, UniProt Q99607 1-663); settings: protein: recombinant; tags: N-terminal GST; dsDNA, one strand shown
# Procedure, shortened: as §1
# [6] = molecular target: T3, ELK4 (Homo sapiens, UniProt P28324-2 1-405); settings: protein: recombinant; tags: N-terminal GST; dsDNA, one strand shown
# T3 sequence: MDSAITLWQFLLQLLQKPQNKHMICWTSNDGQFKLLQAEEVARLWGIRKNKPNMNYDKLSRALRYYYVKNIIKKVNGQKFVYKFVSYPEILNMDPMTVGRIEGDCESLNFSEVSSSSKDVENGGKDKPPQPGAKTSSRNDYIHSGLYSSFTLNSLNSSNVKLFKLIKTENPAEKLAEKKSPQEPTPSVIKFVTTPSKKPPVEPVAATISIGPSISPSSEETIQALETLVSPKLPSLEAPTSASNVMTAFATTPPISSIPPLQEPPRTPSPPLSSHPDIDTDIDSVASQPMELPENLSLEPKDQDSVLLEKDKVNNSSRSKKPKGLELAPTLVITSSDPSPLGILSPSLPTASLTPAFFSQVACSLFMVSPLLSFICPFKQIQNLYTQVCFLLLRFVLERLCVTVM
# Procedure, shortened: as §1
# [7] = molecular target: T4, ETV2 (Homo sapiens, UniProt O00321 1-342); settings: protein: recombinant; tags: N-terminal GST; dsDNA, one strand shown
# T4 sequence: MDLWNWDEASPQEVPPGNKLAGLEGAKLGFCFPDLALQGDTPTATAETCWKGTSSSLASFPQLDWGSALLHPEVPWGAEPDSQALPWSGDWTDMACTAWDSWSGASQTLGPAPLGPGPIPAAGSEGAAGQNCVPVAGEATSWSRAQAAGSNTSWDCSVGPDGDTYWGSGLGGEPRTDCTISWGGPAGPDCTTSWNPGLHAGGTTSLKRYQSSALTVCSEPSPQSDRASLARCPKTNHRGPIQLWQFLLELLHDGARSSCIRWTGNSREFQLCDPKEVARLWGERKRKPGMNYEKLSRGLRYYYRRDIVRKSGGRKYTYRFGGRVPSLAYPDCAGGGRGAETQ
# Procedure, shortened: as §1
# [8] = molecular target: T5, ELF3 (Homo sapiens, UniProt P78545 1-371); settings: protein: recombinant; tags: N-terminal GST; dsDNA, one strand shown
# T5 sequence: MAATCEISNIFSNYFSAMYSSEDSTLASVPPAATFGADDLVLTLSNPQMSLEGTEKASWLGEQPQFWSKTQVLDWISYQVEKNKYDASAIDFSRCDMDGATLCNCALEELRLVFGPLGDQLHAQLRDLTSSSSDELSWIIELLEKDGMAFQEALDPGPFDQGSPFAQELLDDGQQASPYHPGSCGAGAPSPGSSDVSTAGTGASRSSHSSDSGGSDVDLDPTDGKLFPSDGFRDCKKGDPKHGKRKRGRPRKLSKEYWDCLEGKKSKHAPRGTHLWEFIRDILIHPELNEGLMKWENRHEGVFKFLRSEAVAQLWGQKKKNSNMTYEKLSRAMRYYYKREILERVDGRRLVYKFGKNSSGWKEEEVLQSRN
# Procedure, shortened: as §1
# [9] = molecular target: CRX (Homo sapiens, UniProt O43186 1-299); settings: protein: recombinant; tags: N-terminal GST; dsDNA, one strand shown
# Procedure, shortened: as §1
# [10] = molecular target: ETV1 (Homo sapiens, UniProt P50549 1-477); settings: protein: recombinant; tags: N-terminal GST; dsDNA, one strand shown
# Procedure, shortened: as §1
# [11] = molecular target: T6, ERF (Homo sapiens, UniProt P50548 1-548); settings: protein: recombinant; tags: N-terminal GST; dsDNA, one strand shown
# T6 sequence: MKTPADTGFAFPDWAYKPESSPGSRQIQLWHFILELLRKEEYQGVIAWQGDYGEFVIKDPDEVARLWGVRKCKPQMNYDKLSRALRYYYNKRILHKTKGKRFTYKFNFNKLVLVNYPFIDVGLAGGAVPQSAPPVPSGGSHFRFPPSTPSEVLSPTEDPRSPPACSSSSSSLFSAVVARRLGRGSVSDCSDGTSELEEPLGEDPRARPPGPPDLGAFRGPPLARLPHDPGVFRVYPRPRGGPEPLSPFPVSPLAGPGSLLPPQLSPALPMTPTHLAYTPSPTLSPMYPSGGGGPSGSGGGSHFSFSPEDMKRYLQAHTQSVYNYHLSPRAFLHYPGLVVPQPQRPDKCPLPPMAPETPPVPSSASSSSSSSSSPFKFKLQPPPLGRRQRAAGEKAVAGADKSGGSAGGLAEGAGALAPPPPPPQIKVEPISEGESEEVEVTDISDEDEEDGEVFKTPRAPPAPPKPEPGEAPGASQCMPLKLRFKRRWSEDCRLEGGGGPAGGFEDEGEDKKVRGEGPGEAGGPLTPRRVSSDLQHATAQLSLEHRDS
# Procedure, shortened: as §1
# [12] = molecular target: T7, ETV3L (Homo sapiens, UniProt Q6ZN32 1-361); settings: protein: recombinant; tags: N-terminal GST; dsDNA, one strand shown
# T7 sequence: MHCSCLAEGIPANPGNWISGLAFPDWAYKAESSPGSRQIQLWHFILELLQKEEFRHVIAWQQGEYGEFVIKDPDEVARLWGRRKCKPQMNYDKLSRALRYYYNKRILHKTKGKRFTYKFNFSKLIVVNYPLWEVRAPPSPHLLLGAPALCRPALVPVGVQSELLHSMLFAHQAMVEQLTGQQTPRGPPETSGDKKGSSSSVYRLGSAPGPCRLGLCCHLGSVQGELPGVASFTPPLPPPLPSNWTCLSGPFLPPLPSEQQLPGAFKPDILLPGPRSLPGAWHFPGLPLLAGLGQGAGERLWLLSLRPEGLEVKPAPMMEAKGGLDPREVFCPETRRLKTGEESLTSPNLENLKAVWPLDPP
# Procedure, shortened: as §1
# [13] = molecular target: T8, ETS2 (Homo sapiens, UniProt P15036 1-469); settings: protein: recombinant; tags: N-terminal GST; dsDNA, one strand shown
# T8 sequence: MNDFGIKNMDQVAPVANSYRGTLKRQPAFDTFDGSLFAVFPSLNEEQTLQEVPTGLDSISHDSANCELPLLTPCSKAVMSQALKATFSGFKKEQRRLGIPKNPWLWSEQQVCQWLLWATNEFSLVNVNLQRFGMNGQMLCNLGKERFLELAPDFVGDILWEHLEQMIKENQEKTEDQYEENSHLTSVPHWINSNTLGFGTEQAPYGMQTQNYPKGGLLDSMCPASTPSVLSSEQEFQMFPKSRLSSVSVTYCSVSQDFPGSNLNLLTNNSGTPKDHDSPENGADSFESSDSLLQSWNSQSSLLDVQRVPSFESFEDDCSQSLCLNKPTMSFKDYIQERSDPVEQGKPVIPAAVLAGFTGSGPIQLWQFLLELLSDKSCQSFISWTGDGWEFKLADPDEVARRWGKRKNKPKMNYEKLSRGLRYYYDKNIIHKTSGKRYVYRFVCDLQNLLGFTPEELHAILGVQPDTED
# Procedure, shortened: as §1
# [14] = molecular target: T9, SPDEF (Homo sapiens, UniProt O95238 1-335); settings: protein: recombinant; tags: N-terminal GST; dsDNA, one strand shown
# T9 sequence: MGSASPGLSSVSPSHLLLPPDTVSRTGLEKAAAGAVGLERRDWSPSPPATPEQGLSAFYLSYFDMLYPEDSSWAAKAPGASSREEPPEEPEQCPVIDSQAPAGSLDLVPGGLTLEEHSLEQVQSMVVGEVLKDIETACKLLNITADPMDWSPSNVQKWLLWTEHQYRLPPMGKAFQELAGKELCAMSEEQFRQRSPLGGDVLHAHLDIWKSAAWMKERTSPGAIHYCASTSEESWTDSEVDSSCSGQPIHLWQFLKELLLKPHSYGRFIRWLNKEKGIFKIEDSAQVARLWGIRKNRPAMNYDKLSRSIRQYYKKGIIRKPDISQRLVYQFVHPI
# Procedure, shortened: as §1
# [15] = molecular target: T10, ETV7 (Homo sapiens, UniProt Q9Y603 1-341); settings: protein: recombinant; tags: N-terminal GST; dsDNA, one strand shown
# T10 sequence: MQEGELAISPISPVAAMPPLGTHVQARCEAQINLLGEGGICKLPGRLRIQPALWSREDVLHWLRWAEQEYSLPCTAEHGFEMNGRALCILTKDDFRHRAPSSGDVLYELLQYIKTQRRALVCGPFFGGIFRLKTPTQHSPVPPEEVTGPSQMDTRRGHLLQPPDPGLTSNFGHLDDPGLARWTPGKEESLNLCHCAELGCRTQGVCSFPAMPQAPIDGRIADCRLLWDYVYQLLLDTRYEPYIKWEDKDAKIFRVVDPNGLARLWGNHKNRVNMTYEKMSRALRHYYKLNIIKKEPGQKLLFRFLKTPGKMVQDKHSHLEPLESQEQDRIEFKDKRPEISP
# Procedure, shortened: as §1
# [16] = molecular target: T11, ELF5 (Homo sapiens, UniProt Q9UKW6-2 1-255); settings: protein: recombinant; tags: N-terminal GST; dsDNA, one strand shown
# T11 sequence: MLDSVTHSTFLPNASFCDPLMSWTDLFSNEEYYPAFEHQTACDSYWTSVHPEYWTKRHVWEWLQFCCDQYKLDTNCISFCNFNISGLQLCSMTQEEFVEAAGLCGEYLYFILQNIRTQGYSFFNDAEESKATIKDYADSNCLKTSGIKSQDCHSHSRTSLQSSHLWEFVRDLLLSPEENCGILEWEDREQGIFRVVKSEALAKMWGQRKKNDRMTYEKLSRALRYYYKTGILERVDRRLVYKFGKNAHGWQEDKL
# Procedure, shortened: as §1
# [17] = molecular target: T12, ETV3 (Homo sapiens, UniProt P41162-2 1-143); settings: protein: recombinant; tags: N-terminal GST; dsDNA, one strand shown
# T12 sequence: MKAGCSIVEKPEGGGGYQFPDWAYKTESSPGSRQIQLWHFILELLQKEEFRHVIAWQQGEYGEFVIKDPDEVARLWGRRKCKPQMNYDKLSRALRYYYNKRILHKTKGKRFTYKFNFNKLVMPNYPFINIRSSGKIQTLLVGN
# Procedure, shortened: as §1
# [18] = molecular target: ETV6 (Homo sapiens, UniProt P41212 1-452); settings: protein: recombinant; tags: N-terminal GST; dsDNA, one strand shown
# Procedure, shortened: as §1
# ETV1, sequence (P50549 whole entry): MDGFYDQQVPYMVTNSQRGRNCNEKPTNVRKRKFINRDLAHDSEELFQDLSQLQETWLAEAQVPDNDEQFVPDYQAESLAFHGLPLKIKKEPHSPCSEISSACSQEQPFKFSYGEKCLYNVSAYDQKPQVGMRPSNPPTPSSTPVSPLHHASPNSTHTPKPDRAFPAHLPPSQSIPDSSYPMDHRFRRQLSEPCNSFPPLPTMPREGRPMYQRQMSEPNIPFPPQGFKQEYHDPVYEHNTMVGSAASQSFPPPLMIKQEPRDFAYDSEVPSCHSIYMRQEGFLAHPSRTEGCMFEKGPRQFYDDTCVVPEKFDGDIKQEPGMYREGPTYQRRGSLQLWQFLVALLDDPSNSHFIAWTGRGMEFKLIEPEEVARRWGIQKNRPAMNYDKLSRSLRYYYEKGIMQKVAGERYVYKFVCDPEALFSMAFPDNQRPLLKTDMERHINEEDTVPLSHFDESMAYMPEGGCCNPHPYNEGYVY
# HSF1, sequence (Q00613 whole entry): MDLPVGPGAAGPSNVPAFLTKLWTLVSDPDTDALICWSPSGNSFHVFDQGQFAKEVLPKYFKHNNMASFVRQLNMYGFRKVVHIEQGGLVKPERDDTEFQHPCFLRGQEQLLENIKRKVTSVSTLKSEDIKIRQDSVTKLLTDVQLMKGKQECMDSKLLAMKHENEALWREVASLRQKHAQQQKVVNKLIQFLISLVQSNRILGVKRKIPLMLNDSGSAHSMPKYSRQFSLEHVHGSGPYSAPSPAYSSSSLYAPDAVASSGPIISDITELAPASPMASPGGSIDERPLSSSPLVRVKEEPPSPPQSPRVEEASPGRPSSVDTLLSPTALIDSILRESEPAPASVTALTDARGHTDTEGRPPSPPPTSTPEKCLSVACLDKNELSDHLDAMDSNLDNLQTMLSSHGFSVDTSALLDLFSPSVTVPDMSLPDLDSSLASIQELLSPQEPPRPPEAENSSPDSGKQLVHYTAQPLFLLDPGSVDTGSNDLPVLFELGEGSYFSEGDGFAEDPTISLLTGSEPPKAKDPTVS
# ELF4, sequence (Q99607 whole entry): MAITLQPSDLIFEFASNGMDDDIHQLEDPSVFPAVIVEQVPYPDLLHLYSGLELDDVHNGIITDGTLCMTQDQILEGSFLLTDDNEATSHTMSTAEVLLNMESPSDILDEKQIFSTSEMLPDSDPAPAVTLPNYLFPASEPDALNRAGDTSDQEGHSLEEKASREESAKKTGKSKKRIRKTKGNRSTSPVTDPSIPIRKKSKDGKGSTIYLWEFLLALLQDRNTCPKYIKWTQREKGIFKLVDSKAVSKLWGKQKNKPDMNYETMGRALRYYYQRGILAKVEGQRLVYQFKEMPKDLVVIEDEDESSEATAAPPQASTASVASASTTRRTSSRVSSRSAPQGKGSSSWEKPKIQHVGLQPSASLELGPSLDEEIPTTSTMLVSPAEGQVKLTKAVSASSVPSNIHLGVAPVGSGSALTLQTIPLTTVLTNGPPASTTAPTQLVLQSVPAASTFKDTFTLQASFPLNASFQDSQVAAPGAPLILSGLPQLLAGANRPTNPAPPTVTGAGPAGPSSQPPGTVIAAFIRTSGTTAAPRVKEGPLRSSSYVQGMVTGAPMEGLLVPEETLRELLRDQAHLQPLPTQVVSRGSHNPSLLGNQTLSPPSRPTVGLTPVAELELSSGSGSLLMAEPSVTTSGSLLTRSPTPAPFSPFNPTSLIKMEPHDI
# CRX, sequence (O43186 whole entry): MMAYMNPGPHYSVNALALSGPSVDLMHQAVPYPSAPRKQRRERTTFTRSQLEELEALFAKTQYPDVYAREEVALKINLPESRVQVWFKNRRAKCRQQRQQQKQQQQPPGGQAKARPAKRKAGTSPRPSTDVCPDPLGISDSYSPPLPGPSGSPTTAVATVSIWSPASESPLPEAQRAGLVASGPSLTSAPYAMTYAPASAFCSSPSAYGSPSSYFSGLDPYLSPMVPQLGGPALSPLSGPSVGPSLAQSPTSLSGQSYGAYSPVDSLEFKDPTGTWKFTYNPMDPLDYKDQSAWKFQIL
# ETV5, sequence (P41161 whole entry): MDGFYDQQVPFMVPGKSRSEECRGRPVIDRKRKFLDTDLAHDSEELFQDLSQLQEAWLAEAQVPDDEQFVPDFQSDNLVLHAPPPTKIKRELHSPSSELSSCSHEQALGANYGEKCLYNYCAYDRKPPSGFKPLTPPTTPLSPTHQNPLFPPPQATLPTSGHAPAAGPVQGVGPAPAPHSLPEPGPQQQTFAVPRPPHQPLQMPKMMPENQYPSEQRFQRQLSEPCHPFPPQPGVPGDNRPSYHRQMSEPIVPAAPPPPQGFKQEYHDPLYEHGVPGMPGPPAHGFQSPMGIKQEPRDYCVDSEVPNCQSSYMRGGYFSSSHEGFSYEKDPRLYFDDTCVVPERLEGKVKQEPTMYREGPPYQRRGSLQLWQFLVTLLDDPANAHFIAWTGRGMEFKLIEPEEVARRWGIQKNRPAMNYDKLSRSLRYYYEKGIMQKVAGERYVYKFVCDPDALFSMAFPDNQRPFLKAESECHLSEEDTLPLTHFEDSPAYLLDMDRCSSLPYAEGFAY
# ETV6, sequence (P41212 whole entry): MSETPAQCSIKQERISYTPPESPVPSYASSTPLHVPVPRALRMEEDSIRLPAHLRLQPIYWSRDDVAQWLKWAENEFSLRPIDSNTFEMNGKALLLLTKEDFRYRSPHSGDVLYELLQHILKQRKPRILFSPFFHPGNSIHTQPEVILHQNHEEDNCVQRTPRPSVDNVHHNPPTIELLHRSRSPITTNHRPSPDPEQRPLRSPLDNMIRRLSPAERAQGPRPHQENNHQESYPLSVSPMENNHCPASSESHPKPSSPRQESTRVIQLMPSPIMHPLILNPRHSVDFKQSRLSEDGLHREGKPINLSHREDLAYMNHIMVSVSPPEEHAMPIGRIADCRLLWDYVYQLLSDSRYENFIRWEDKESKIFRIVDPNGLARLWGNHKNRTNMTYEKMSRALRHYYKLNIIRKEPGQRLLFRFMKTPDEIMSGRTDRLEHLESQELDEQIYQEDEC
sequence,measurement,setting,value
AAAACC,binding signal,[1],"1.24 fold enrichment (6-mer frequency, TF over GST control)"
same,binding signal,[2],"1.18 fold enrichment (6-mer frequency, TF over GST control)"
same,binding signal,[3],"1.09 fold enrichment (6-mer frequency, TF over GST control)"
same,binding signal,[4],"1.15 fold enrichment (6-mer frequency, TF over GST control)"
same,binding signal,[5],"1.19 fold enrichment (6-mer frequency, TF over GST control)"
same,binding signal,[6],"1.22 fold enrichment (6-mer frequency, TF over GST control)"
same,binding signal,[7],"1.15 fold enrichment (6-mer frequency, TF over GST control)"
same,binding signal,[8],"1.17 fold enrichment (6-mer frequency, TF over GST control)"
same,binding signal,[9],"1.19 fold enrichment (6-mer frequency, TF over GST control)"
same,binding signal,[10],"1.19 fold enrichment (6-mer frequency, TF over GST control)"
same,binding signal,[11],"1.22 fold enrichment (6-mer frequency, TF over GST control)"
same,binding signal,[12],"1.18 fold enrichment (6-mer frequency, TF over GST control)"
same,binding signal,[13],"1.11 fold enrichment (6-mer frequency, TF over GST control)"
same,binding signal,[14],"1.18 fold enrichment (6-mer frequency, TF over GST control)"
same,binding signal,[15],"1.25 fold enrichment (6-mer frequency, TF over GST control)"
same,binding signal,[16],"1.19 fold enrichment (6-mer frequency, TF over GST control)"
same,binding signal,[17],"1.08 fold enrichment (6-mer frequency, TF over GST control)"
same,binding signal,[18],"1.19 fold enrichment (6-mer frequency, TF over GST control)"
